# From PubChem BioAssay
# An excerpt weighted towards active compounds, which were near 3.4% of everything screened.
# ADAM10 inh – inhibits human ADAM10; 370,000 tested, 0.62% active; AID 720582; inhibition, % at 7 µM; O14672; recombinant ADAM10, EDANS/DABCYL FRET peptide cleavage, 3 h;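 active = inhibition above a per-campaign cutoff equal to the mean of compounds falling between control-based bounds plus 3 SD, cut at about 20% in these data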;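 also: 0% = DMSO wells while the 100% control is not disclosed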
# CendR NRP1 mod – NRP-1/CendR interaction modulation | 360,000 tested, 0.85% active | AID 602438 | inhibition, % at 25 µM | O14786 | FAM-RPARPAR peptide binding to NRP-1, fluorescence polarization;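 active = inhibition or corrected inhibition above about 18%, plus a signal ratio from 0.5 to 1.5, limit read from the data, passing the limit was not always enough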
# KLK7 zymogen act – proKLK7 (human) activation, primary screen. P49862. purified proKLK7, EDANS-DABCYL substrate fluorescence; 100% is mature enzyme control, 0% vehicle. activation, % at 7 µM. 370,000 tested, 0.9% active. AID 652039;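 active = activation above the mean of all tested compounds plus 3 SD, computed per campaign excluding outliers beyond control limits, cut at about 13% in these data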
# sPLA2-III inh – Blocks human group III sPLA2 activity; Q9NZ20; QFRET BODIPY PC-A2 liposome hydrolysis, fluorescence; inhibition, % at 12.2 µM; 370,000 tested, 0.56% active; AID 743126;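 active = inhibition above mean plus 3 SD of compounds lying within the high and low control bounds, cut at about 19% in these data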;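 also: 0% = median of test compound wells and 100% = no enzyme DMSO wells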
# ADAM17 inh – ADAM17 inhibition, QFRET primary screen; P78536; recombinant ADAM17, EDANS/DABCYL FRET peptide cleavage; inhibition, % at 6.95 µM; 370,000 tested, 0.83% active; AID 720648;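 active = inhibition above the mean of compounds lying between control limits plus 3 SD, set per campaign, cut at about 8.5% in these data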;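 also: 0% = DMSO-only wells as the low control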
# Target sequence (P78536 215-824 limits assumed): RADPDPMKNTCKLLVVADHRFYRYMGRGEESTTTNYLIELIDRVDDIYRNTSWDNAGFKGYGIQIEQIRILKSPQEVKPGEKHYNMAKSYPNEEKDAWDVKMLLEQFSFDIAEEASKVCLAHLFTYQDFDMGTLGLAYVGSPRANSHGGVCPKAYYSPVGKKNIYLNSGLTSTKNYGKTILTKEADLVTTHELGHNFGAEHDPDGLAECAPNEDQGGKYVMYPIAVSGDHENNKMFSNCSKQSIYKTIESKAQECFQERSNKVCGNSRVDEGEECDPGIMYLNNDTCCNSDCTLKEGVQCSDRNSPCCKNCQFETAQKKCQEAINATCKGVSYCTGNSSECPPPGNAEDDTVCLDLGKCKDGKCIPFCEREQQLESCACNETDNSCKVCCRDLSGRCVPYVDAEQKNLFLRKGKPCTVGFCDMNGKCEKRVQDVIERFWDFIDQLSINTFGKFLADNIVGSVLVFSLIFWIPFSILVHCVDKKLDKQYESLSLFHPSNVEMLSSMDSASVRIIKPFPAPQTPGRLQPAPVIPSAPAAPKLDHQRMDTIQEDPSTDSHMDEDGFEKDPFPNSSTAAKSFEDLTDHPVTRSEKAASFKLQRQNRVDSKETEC
# ADAM10 ctr – inhibits human ADAM10 in ADAM17 exosite counter-screen; shares compounds with ADAM17 inh; 2,900 tested, 47% active; recombinant ADAM10, EDANS/DABCYL FRET peptide cleavage, 3 h; inhibition, % at 6.95 µM;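 active = mean inhibition over the triplicate runs exceeds the activity threshold set in the earlier primary screen, cut at about 20% in these data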;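 also: 0% = DMSO wells and 100% = marimastat wells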
# ADAM17 confirm – human ADAM17 inhibition, confirmation | shares compounds with ADAM17 inh | recombinant ADAM17, EDANS/DABCYL QFRET peptide cleavage | inhibition, % at 6.95 µM | 2,900 tested, 65% active | AID 743257;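 active = mean inhibition across replicates above the hit cutoff set in the primary screen, cut at about 8.5% in these data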;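 also: 0% = DMSO wells and 100% = marimastat wells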
# * hit, by the source's call; nt = no result shown.
SMILES,ADAM10 inh,CendR NRP1 mod,KLK7 zymogen act,sPLA2-III inh,ADAM17 inh,ADAM10 ctr,ADAM17 confirm
Cc1ccc(CNC(=O)c2ccc(Cn3nc(C)cc3C)o2)cc1,-5,6,1,-1,-3,nt,nt
CC(Sc1nc2ccccc2s1)C(=O)N(C)Cc1ccccc1 (centres undefined),-2,-2,-1,-4,8.8*,5,4
Cc1ccc(NC(=O)CCS(=O)(=O)c2ccc3c(c2)NC(=O)C(C)S3)cc1Cl (centres undefined),4,3,0,-42,-1,nt,nt
CN(C(=O)COC(=O)CCc1c[nH]c2ccccc12)C(c1ccccc1)c1ccccc1,18,-10,-1,-111,11*,28*,15*
COc1ccc(S(=O)(=O)N2CCCOC2CNC(=O)C(=O)NCCO)cc1 (centres undefined),5,-4,0,8,10.0*,7,9.4*
C[C@H]1CN([C@@H](C)CO)C(=O)c2cccc(NC(=O)c3cnccn3)c2O[C@@H]1CN(C)S(=O)(=O)c1ccc(F)cc1,nt,0,nt,nt,nt,nt,nt
CCNc1ccc2noc3c2c1C(=O)c1ccccc1-3,6,126,-21,-218,9.0*,-3,5
O=C(CCc1nc(-c2ccccc2F)no1)NCCc1c[nH]c2ccccc12,-5,nt,1,-49,-1,nt,nt
CC(c1cccs1)N(Cc1ccco1)C(=O)Nc1ccc(Cl)c(Cl)c1 (centres undefined),10,-9,0,-4,8.6*,-1,6
COc1ccc(C)cc1NC(=O)CN(C)S(=O)(=O)c1ccc2c(c1)CCCN2C(C)=O,7,7,0,6,9.0*,7,7
CCOc1ccc(CCNC(=O)CN2C(=O)c3cccnc3Oc3ccc(Cl)cc32)cc1,3,-43,0,2,11*,21*,19*
COc1ccc(-n2c(=S)[nH]c3cc(C(=O)Nc4ccccc4OC)ccc3c2=O)cc1,0,nt,1,2,0,nt,nt
O=[N+]([O-])c1cc(Cl)c2cccnc2c1O,4,17,0,6,5,nt,nt
c1ccc2oc(SCc3cn4ccsc4n3)nc2c1,9,5,0,6,9.2*,7,8
Cc1cc(C)cc(N(CC(=O)NC2CCC(C)CC2)S(=O)(=O)c2ccc(Br)s2)c1 (centres undefined),2,nt,0,-1,2,nt,nt
C[C@H](CO)N1C[C@H](C)[C@@H](CN(C)C)Oc2c(NC(=O)CCC(F)(F)F)cccc2C1=O,1,5,0,7,10.0*,-3,2
COc1cc(C(c2c(C)[nH][nH]c2=O)c2c(C)[nH][nH]c2=O)ccc1OCc1ccc([N+](=O)[O-])cc1,16,-14,-1,-58,10*,16,13*
O=C(Nc1cccc(S(=O)(=O)Nc2ccccc2Cl)c1)c1ccc(N2CCCC2)c([N+](=O)[O-])c1,18,-1,-1,-27,11*,41*,24*
COC(=O)[C@H](Cc1ccccc1)NC(=O)[C@H]1O[C@@H](n2cnc3c(=O)[nH]c(N)nc32)[C@H](O)[C@@H]1O,-14,nt,0,12,-2,nt,nt
CCCc1ccc(C(C)NC(=S)NCc2ccc(F)cc2)cc1 (centres undefined),12,-2,0,-7,9.1*,34*,17*
Cc1cc(C)cc(OCC(C)CN2CCC(C(O)(c3ccccc3)c3ccccc3)CC2)c1 (centres undefined),6,nt,0,-16,8,nt,nt
Cc1cc(C)n(Cc2ccc(C(=O)NCc3ccco3)o2)n1,0,-6,0,-1,9.4*,-8,-2
O=C(COC(=O)/C=C/c1ccccc1)NCC1CCCO1 (centres undefined),2,14,0,2,-2,nt,nt
C[C@H](CO)N1C[C@H](C)[C@H](CN(C)C(=O)Nc2cccc(F)c2)OCc2cnnn2CCCC1=O,-14,nt,0,9,-4,nt,nt
CCc1cc(-c2nnn(CCC3COCCO3)c2CC)ccc1-c1cn(CCc2c[nH]c3ccccc23)nn1 (centres undefined),-1,6,1,-101,8.6*,15,9.4*
SMILES,ADAM10 inh,CendR NRP1 mod,KLK7 zymogen act,sPLA2-III inh,ADAM17 inh,ADAM10 ctr,ADAM17 confirm
CCC(C)NS(=O)(=O)c1ccc(S(=O)(=O)N(CCc2ccc(OC)c(OC)c2)Cc2cccs2)cc1 (centres undefined),17,2,1,-31,8.9*,38*,16*
C=C(C)COc1ccc(-c2n[nH]c(C)c2-c2ccc(Br)cc2)c(O)c1,18,3,-1,-16,11*,22*,12*
O=C(COC(=O)c1ccc(O)cc1O)Nc1cc(-c2ccccc2)nn1-c1ccccc1,20,0,0,-34,8.8*,24*,16*
CCCN(C(=O)c1cn(CCC)c2ccccc12)c1ccc(Oc2cccnc2)cc1,11,nt,0,-15,10*,16,9.1*
O=C1N[C@@H](Cc2c[nH]c3ccccc23)COC(=O)[C@H](Cc2ccc(F)cc2)C/C=C\C[C@@H]1CC(=O)N(CCO)Cc1ccccc1,10,10,1,-73,4,nt,nt
COc1ccccc1-n1c(-c2cc(-c3ccc(F)cc3)n[nH]2)n[nH]c1=S,7,7,0,-5,4,nt,nt
COc1ccc(CN2C[C@H](COCc3ccccc3)Oc3cccc(N4CCCC4)c3S2(=O)=O)cc1,-6,nt,1,6,0,nt,nt
CN(Cc1ccccc1)C(=O)c1[nH]cnc1C(=O)Nc1ccccc1,5,-6,0,-22,4,nt,nt
CC(C)(C)c1ccc(-c2nnc(SCC(=O)Nc3ccc4c(c3)OCCO4)n2-c2ccc(Cl)cc2)cc1,4,nt,0,-2,2,nt,nt
CC(C)(C)OC(=O)N1CCC2CCN(S(=O)(=O)c3ccccc3)CC21 (centres undefined),-10,nt,0,3,-5,nt,nt
CCc1ccc([C@H]2[C@@H]3C(=O)C[C@@H]4C(=O)N(c5ccccc5)C(=O)[C@@H]4[C@@H]3CN2S(=O)(=O)c2ccc(C)cc2)cc1,10,-12,1,-39,8.7*,10,10*
N#CCC[C@H]1CC[C@]2(CCCN(Cc3ccccc3)C2)O1,-6,nt,-1,6,-4,nt,nt
COc1cccc(NC(=O)C2CCN(S(=O)(=O)c3ccc4c(c3)CC(C)N4C(C)=O)CC2)c1 (centres undefined),11,7,0,1,-4,nt,nt
COc1ccc(C)cc1N(C(=O)c1cccc(F)c1)c1nc2ccccc2s1,5,-15,10,-6,3,nt,nt
